From PubChem BioAssay AID743379 (National Center for Advancing Translational Sciences (NCATS), 2014)
The source made the active and inactive calls. The call rests on the fitted dose curve.

Target: Phosphatidylinositol 5-phosphate 4-kinase type-2 beta (Homo sapiens) (UniProt P78356)
Assay: qHTS for Inhibitors of PI5P4K: PI5P4K-beta 32P-ATP TLC Secondary Assay for Probe SAR
Conditions: recombinant PI5P4K-beta, 32P-ATP TLC lipid kinase assay
Excerpt: In addition to finding PI5P, we discovered the type II phosphatidylinositol 5-phosphate 4-kinase (PI5P4K) family (alpha, beta, gamma isoforms) that catalyze the conversion of PI5P to PI(4,5)P2. Alternatively, PI(4,5)P2 can also be synthesized through phosphatidylinositol-4-phosphate (PI4P) by the type I phosphatidylinositol 4-phosphate 5-kinases (PI4P5K). These PI5P4K enzymes therefore represent one way by which cells can regulate endogenous PI5P levels and play important roles in insulin signaling and in stress responses. […] A qHTS PI5P4K-alpha ADP-Glo assay was developed to identify specific modulators of human PI5P4K, phosphatidylinositol-5-phosphate 4-kinase (Type II PIPK). To confirm that the active compounds and their analogs were true and selective inhibitors, a secondary Thin-layer Chromatography (TLC) assays against recombinant PI5P4K-alpha, PI4P5K-alpha or PI5P4K-beta that utilize a radioactively labeled ATP were developed. The data herein is the result of the PI5P4K-beta TLC assay. […]
The kinase reaction was carried out in a total of 50 microL of kinase buffer (50 mM HEPES pH 7.4 and 10 mM MgCl2) containing 20 microM of the lipids that were suspended by sonication. […] The radiolabeled product, PI(4,5)P2, was quantified with a phosphorimager (Molecular Dynamics, STORM840, GE Healthcare, Waukesha, WI, USA).

Sequence of Phosphatidylinositol 5-phosphate 4-kinase type-2 beta (Homo sapiens) (P78356 whole entry, looked up): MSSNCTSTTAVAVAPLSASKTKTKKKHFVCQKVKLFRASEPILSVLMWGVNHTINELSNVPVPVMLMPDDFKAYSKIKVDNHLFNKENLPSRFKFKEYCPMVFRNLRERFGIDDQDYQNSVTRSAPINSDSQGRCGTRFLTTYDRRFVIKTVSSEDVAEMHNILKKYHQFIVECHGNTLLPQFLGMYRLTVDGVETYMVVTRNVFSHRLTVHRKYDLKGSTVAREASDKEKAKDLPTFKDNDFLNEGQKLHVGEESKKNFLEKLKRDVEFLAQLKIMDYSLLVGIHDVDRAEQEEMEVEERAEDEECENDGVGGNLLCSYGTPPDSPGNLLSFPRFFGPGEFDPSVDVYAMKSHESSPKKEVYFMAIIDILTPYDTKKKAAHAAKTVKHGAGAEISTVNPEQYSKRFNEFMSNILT

SMILES	Potency
O=C1Nc2ccc(C(=O)c3ccco3)cc2/C1=C/c1cc(Cl)c(O)c(Cl)c1	890 nM (active)
